What all share (experiment): DAPPL (digital affinity profiling via proximity ligation, sequencing); 10 mM Tris-HCl pH 7.5, 50 mM NaCl, 1 mM DTT, 4% glycerol, room temperature, 30 min; GST-TFs on glutathione beads, 16-mer random dsDNA library, 0.1% formaldehyde crosslink after washing; high values mean tight binding
The target in one test is T1, FLI1 (Homo sapiens, UniProt Q01543 1-452).
T1 sequence: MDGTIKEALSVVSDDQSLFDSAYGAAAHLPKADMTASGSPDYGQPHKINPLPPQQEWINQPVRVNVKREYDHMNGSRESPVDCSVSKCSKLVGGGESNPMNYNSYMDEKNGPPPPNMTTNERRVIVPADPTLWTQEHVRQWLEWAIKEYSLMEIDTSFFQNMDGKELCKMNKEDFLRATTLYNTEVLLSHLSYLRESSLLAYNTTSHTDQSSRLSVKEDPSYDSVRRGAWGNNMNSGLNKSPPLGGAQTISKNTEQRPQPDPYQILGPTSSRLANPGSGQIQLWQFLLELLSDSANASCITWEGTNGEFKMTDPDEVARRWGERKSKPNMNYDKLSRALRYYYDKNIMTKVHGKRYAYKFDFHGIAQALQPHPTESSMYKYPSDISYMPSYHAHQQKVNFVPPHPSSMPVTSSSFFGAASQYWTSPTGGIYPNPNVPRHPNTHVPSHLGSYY
To be noted: protein: recombinant; tags: N-terminal GST; dsDNA, one strand shown. Summed up:
(§1)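 Human transcription factors fused to GST were expressed in yeast, captured on glutathione beads, given DNA barcodes and pooled with a GST-only negative control. Pools were incubated with 200 nmole of a 16-mer random double-stranded DNA library in Tris/NaCl/DTT/glycerol buffer at room temperature for 30 min. They were then washed, crosslinked with 0.1% formaldehyde, proximity-ligated (BsaI/T4 ligase, 1 h, 37 °C), PCR-amplified and sequenced on an Illumina NextSeq500. Binding signal is each 6-mer's read frequency for a factor divided by its frequency for the GST control.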

The next test has as its target T2, ELK1 (Homo sapiens, UniProt P19419 1-428).
T2 sequence: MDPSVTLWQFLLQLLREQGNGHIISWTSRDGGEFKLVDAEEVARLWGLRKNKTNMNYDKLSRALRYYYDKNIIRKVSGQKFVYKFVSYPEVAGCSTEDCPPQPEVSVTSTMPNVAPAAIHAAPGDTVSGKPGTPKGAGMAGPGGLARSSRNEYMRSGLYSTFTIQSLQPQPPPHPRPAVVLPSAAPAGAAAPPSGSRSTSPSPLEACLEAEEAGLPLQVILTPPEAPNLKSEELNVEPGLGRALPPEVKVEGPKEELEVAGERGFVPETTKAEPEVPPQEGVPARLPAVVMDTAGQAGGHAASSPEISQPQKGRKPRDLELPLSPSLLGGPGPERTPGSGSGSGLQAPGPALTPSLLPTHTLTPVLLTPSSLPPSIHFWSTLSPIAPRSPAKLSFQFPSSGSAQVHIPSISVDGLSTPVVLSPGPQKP
The conditions noted are these: protein: recombinant; tags: N-terminal GST; dsDNA, one strand shown. Summed up:
as §1

A further test has as its target HSF1 (Homo sapiens, UniProt Q00613 1-529). The conditions noted are these: protein: recombinant; tags: N-terminal GST; chain copies: 3; dsDNA, one strand shown. Summed up: as §1
For the next test, the target named is ELF4 (Homo sapiens, UniProt Q99607 1-663). To be noted: protein: recombinant; tags: N-terminal GST; dsDNA, one strand shown. Summed up: as §1
Another test has as its target T3, ELF3 (Homo sapiens, UniProt P78545 1-371).
T3 sequence: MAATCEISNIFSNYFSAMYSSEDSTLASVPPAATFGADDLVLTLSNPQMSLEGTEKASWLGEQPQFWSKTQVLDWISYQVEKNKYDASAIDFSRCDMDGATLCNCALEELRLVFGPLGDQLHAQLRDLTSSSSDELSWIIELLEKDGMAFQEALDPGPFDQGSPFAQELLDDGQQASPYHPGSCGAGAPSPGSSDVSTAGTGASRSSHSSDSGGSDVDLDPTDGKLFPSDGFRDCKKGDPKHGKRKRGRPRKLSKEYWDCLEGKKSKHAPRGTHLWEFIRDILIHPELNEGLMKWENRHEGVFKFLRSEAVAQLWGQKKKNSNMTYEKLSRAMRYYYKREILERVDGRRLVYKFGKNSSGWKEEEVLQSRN
To be noted: protein: recombinant; tags: N-terminal GST; dsDNA, one strand shown. Summed up:
as §1

In another test the target is T4, ERF (Homo sapiens, UniProt P50548 1-548).
T4 sequence: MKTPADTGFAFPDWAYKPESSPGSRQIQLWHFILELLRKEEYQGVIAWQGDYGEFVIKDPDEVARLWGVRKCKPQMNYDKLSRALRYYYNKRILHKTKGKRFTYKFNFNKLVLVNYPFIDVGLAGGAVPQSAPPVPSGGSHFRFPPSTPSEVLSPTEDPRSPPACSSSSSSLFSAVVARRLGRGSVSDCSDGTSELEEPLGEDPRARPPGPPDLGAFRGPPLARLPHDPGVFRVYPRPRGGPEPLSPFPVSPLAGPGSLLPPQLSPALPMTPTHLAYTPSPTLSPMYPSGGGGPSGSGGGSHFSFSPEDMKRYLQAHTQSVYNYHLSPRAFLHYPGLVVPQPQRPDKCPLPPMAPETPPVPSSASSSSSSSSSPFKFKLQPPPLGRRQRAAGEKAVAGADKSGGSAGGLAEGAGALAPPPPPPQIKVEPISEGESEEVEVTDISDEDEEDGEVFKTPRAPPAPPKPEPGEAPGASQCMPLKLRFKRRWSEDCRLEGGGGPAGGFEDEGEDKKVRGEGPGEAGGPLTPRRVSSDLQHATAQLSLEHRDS
To be noted: protein: recombinant; tags: N-terminal GST; dsDNA, one strand shown. Summed up: as §1

In a further test the target is T5, ETV7 (Homo sapiens, UniProt Q9Y603 1-341).
T5 sequence: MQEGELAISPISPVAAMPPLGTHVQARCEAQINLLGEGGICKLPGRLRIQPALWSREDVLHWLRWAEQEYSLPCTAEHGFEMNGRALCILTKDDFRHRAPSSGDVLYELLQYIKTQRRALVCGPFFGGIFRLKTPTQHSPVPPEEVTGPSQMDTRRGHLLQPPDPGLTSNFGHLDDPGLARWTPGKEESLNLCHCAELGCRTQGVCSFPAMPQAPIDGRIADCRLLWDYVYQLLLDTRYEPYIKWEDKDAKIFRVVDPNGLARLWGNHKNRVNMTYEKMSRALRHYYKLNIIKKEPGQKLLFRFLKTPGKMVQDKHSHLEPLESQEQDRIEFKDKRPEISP
The conditions noted are these: protein: recombinant; tags: N-terminal GST; dsDNA, one strand shown. Summed up:
as §1

In a further test the target is T6, ETV3 (Homo sapiens, UniProt P41162-2 1-143).
T6 sequence: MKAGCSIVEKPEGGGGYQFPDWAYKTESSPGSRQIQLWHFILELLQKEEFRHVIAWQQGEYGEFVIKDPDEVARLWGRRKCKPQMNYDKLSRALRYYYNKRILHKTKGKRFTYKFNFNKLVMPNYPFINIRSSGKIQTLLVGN
The conditions noted are these: protein: recombinant; tags: N-terminal GST; dsDNA, one strand shown. Summed up: as §1

The target of the next test is ETV6 (Homo sapiens, UniProt P41212 1-452). The conditions noted are these: protein: recombinant; tags: N-terminal GST; dsDNA, one strand shown. Summed up:
as §1

Sequence of ELF4 (Q99607 whole entry): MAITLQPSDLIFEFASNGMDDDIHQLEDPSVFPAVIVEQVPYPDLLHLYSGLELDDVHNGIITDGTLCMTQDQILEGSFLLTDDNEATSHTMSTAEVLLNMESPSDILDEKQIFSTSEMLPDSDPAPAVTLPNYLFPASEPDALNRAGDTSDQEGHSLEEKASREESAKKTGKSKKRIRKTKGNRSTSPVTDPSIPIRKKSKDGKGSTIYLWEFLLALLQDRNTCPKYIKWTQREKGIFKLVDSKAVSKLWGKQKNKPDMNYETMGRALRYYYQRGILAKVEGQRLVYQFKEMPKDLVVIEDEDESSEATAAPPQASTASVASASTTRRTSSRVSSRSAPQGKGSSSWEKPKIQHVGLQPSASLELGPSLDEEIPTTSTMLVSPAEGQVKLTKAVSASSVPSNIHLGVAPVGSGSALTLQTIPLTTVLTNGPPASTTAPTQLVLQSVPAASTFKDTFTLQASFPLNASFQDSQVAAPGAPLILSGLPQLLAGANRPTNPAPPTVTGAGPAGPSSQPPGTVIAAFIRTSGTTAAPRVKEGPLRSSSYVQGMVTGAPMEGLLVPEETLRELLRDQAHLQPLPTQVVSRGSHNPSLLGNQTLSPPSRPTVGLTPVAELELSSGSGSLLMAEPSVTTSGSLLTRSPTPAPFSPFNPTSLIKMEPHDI
Sequence of ETV6 (P41212 whole entry): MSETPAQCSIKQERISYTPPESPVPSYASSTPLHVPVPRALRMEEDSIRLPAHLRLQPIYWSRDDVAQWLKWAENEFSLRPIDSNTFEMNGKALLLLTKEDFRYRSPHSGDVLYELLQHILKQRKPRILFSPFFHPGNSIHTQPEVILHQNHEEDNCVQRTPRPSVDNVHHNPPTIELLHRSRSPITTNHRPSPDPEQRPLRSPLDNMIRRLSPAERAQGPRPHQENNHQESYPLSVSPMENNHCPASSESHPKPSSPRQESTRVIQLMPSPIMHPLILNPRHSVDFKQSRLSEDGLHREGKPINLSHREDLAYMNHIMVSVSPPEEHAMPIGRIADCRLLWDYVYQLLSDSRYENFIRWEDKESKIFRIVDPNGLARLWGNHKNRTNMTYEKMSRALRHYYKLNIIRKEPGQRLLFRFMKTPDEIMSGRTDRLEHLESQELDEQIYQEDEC
Sequence of HSF1 (Q00613 whole entry): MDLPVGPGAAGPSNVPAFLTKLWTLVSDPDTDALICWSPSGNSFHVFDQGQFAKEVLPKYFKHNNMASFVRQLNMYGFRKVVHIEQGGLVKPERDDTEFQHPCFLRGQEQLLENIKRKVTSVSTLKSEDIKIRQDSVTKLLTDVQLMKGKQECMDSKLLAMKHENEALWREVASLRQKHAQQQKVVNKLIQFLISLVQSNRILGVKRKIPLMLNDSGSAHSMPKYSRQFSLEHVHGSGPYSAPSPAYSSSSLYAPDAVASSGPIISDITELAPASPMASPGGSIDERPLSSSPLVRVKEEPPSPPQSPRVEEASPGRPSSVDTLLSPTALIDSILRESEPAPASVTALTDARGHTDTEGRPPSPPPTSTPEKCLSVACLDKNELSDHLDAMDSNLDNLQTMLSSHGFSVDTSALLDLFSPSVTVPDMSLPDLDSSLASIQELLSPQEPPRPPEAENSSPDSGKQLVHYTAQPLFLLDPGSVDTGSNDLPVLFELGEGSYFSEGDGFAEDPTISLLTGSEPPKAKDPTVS

For AGAAAC, the binding signal is 1.04 fold enrichment (6-mer frequency, TF over GST control) with FLI1; 1.02 fold enrichment (6-mer frequency, TF over GST control) with ELK1; 1.78 fold enrichment (6-mer frequency, TF over GST control) with HSF1; 1.01 fold enrichment (6-mer frequency, TF over GST control) with ELF4; 1.02 fold enrichment (6-mer frequency, TF over GST control) with ELF3; 1.05 fold enrichment (6-mer frequency, TF over GST control) with ERF. The binding signal is 1.16 fold enrichment (6-mer frequency, TF over GST control) with ETV7; 1.01 fold enrichment (6-mer frequency, TF over GST control) with ETV3; 1.03 fold enrichment (6-mer frequency, TF over GST control) with ETV6.
